Results taken from the supplement of paper PMC12067093, “Discovery and optimisation of a covalent ligand for TRIM25 and its application to targeted protein ubiquitination” (Chemical Science, 2025).
Of roughly 21,000 targets only a part is listed; those with the largest changes were picked by preference.

Compound: Cc1cc(ccc1-c1ccccc1)C(=O)N1CCCN(CC1)C(=O)CCl [compound 10]
Experiment: probe-labelled cysteine peptide fold change vs DMSO (competition) (log2 fold change); higher = less target engagement (more negative = stronger competition)
Settings: THP-1, incubation time: 4 h
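Also: competitive profiling in live THP-1 cells: cysteine peptides tagged with an iodoacetamide desthiobiotin (IA-DTB) probe, intensity after compound treatment relative to DMSO-treated cells.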

Chain of UniProt Q8IYB7 (Q8IYB7 whole entry, looked up): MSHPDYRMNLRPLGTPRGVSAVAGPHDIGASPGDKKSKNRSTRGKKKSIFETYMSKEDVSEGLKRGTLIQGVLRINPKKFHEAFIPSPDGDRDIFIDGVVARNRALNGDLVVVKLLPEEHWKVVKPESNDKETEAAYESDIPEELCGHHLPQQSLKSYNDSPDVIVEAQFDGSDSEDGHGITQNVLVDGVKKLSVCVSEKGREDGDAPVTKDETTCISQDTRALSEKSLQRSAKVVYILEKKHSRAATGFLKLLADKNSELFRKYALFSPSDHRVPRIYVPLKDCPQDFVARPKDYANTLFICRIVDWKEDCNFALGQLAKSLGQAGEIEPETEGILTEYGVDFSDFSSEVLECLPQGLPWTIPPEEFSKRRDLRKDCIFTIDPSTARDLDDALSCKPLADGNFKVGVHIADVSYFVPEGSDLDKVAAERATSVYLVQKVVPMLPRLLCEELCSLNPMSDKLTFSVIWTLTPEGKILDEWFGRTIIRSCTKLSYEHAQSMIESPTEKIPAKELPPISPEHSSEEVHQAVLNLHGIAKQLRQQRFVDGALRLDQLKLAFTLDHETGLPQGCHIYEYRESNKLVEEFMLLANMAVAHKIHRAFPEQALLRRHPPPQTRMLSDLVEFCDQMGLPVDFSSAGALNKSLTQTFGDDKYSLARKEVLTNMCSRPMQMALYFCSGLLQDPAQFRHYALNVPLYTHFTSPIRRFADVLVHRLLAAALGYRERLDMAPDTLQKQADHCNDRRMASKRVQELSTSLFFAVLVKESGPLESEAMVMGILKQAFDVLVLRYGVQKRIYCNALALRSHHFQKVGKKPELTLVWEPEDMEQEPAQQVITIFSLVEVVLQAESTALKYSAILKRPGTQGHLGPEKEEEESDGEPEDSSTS
Chain of UniProt Q7Z401 (Q7Z401 whole entry, looked up): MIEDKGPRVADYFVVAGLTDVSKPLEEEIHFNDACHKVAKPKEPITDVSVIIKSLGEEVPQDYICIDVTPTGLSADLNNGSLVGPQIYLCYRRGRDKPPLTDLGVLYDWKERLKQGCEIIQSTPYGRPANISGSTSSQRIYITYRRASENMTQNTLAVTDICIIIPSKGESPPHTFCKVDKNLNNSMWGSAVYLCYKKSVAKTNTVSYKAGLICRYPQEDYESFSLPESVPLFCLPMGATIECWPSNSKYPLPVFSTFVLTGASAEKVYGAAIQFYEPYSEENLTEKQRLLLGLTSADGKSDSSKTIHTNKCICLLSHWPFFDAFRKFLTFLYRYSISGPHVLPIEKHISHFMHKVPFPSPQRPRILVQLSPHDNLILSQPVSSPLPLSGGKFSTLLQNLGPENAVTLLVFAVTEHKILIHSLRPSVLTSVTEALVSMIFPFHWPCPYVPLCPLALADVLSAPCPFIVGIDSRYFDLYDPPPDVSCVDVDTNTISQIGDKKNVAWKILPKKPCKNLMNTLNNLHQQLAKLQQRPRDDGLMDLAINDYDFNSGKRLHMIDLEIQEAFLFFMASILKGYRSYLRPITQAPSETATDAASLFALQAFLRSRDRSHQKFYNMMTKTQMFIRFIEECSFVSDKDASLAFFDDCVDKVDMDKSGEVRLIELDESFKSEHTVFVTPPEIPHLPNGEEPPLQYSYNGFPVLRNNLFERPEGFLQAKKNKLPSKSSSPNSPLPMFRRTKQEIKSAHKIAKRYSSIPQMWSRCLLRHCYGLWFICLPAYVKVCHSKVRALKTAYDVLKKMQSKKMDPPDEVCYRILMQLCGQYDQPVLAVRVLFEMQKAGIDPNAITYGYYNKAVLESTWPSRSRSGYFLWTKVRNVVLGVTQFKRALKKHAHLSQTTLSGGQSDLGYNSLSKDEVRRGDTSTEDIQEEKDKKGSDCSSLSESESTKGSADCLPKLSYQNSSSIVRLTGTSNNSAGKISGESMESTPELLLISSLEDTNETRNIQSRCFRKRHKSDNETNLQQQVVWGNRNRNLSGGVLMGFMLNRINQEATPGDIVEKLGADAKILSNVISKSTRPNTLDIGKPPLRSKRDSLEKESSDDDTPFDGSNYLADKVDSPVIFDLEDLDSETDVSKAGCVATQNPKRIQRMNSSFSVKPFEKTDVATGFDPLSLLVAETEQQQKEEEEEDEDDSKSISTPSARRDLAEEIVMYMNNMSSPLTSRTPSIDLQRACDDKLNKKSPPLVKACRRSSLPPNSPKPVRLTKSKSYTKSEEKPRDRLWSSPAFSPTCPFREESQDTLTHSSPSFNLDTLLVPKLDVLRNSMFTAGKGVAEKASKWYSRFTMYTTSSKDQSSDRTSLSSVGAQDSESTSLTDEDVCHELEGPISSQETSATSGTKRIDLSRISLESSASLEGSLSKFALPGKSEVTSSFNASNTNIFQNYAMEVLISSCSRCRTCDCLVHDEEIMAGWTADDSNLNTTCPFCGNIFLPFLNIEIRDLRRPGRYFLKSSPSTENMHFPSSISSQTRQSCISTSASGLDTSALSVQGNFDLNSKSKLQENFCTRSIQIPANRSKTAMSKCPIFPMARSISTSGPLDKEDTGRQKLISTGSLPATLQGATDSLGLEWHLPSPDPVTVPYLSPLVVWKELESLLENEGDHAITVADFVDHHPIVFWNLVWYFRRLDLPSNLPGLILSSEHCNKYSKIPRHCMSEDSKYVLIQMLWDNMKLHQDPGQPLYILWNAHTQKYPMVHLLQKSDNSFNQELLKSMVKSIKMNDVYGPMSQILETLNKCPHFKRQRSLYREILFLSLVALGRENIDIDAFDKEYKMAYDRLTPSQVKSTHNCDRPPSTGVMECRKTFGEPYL
Chain of UniProt P53621 (P53621 whole entry, looked up): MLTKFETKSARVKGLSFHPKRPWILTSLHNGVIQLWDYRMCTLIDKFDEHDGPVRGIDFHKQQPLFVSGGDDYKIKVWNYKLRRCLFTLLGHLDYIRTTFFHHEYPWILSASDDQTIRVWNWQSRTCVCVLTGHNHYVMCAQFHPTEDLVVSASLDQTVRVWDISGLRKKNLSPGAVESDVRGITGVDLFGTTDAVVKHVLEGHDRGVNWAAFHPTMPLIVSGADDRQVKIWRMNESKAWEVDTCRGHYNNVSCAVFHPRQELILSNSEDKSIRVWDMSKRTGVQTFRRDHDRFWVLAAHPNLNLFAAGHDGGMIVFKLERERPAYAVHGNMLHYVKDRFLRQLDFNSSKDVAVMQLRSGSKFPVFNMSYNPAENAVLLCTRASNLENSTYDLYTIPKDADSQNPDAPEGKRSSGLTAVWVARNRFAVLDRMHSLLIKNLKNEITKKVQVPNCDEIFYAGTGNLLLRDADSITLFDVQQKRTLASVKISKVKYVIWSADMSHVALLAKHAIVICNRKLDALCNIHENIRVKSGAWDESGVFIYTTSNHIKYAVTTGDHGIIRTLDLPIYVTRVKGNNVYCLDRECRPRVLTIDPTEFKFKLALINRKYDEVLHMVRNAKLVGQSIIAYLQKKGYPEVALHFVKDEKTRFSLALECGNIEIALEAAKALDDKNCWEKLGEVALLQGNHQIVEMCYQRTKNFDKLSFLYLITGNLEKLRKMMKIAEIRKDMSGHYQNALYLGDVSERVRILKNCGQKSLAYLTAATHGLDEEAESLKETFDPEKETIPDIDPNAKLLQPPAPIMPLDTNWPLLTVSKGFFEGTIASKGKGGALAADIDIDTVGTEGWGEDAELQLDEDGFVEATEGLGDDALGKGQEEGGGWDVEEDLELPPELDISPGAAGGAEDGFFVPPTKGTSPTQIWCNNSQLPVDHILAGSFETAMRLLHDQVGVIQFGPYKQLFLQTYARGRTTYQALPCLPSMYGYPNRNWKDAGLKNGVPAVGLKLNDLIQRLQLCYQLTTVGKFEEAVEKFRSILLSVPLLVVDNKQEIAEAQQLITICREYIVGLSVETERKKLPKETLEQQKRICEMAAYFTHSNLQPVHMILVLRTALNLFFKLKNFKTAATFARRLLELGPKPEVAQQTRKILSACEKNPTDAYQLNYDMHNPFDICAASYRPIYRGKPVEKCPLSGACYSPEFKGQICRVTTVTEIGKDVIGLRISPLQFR
Chain of UniProt P32321 (P32321 whole entry, looked up): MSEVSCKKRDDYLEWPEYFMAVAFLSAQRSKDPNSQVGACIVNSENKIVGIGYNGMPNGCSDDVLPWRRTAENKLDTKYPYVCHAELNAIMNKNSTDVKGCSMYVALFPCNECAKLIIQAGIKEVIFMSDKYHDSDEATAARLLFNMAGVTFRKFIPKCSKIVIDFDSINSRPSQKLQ
Chain of UniProt Q9UK59 (Q9UK59 whole entry, looked up): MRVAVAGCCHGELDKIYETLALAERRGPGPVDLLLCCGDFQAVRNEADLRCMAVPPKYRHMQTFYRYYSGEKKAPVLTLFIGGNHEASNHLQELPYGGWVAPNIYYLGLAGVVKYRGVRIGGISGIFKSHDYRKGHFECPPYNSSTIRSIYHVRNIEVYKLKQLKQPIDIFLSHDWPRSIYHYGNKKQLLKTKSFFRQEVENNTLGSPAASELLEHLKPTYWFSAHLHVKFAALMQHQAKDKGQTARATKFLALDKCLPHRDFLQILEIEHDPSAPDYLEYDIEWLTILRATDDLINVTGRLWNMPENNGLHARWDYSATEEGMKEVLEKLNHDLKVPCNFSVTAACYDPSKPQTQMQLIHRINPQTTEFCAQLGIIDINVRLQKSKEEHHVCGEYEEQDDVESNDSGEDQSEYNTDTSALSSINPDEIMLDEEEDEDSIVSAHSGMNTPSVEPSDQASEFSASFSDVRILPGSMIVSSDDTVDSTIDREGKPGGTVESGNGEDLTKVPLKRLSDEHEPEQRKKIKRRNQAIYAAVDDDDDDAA
Chain of UniProt Q9Y2B0 (Q9Y2B0 whole entry, looked up): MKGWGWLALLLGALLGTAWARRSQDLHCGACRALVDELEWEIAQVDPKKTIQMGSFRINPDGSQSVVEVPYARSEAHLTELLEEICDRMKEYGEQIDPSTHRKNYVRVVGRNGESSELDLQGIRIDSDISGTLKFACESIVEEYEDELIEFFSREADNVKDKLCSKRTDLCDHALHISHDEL

| Target | probe-labelled cysteine peptide fold change (10 µM) | probe-labelled cysteine peptide fold change (50 µM) |
| --- | --- | --- |
| DNMT1_P26358_1339_ACQLSVVVDDKK (UniProt P26358) | -0.133 | -1.16 |
| CYBB_P04839_369_IVGDWTEGLFNACGCDK (UniProt P04839) | -0.0879 | 0.149 |
| CRELD2_Q6UXH1_166_QGDGSCR (UniProt Q6UXH1) | -0.195 | -0.265 |
| DIS3L2_Q8IYB7_196_LSVCVSEK (UniProt Q8IYB7) | -0.124 | 0.0776 |
| DEF6_Q9H4E7_266_GIIPLDAHCCVEVLPDRDGKR (UniProt Q9H4E7) | 0.106 | -0.227 |
| DENND3_A2RUS2_1094_DTSTSFLAFQLLPEEEQLWAACAGR (UniProt A2RUS2) | 1.07 | 1.16 |
| COG1_Q8WTW3_625_LCQSLGELCPHLK (UniProt Q8WTW3) | -0.144 | -0.347 |
| DENND4A_Q7Z401_952_GSADCLPK (UniProt Q7Z401) | -0.312 | 0.101 |
| DDX54_Q8TDD1_389_CSTLIVTDLAAR (UniProt Q8TDD1) | 0.1 | 0.184 |
| DCAF8_Q5TAQ9_256_FLPNSGDSTLAMCAR (UniProt Q5TAQ9) | -0.0556 | -0.22 |
| DHX30_Q7L2E3_673_GEPGGILCFLPGWQEIK (UniProt Q7L2E3) | 0.357 | 0.169 |
| CNPY2_Q9Y2B0_28_SQDLHCGACR (UniProt Q9Y2B0) | -0.272 | -0.187 |
| DHX9_Q08211_1099_LQISHEAAACITGLR (UniProt Q08211) | 0.136 | 0.171 |
| DCTD_P32321_60_IVGIGYNGMPNGCSDDVLPWR (UniProt P32321) | 0.155 | -0.179 |
| DKK2_Q9UBU2_214_ICKPVLHQGEVCTK (UniProt Q9UBU2) | -0.0653 | -0.0474 |
| DBNL_Q9UJU6-3_256_NEQGSTCASLQESAVHPR (UniProt Q9UJU6) | -0.341 | -0.167 |
| CPPED1_Q9BRF8_88_FFVLCGDLIHAMPGKPWR (UniProt Q9BRF8) | -0.0653 | -0.191 |
| CTSG_P08311_207_AAFKGDSGGPLLCNNVAHGIVSYGK (UniProt P08311) | -0.329 | -0.817 |
| DLEC1_Q9Y238_256_LEDSCR (UniProt Q9Y238) | 0.773 | 1.66 |
| CYB5R4_Q7L1T6_278_CQLISK (UniProt Q7L1T6) | -0.0627 | -0.00326 |
| COPA_P53621_1148_KILSACEK (UniProt P53621) | -0.212 | -1.12 |
| DBR1_Q9UK59_36_RGPGPVDLLLCCGDFQAVR (UniProt Q9UK59) | 0.0792 | -0.183 |
| CPSF3_Q9UKF6_626_RLEIMLQDIFGEDCVSVK (UniProt Q9UKF6) | -0.0218 | 0.198 |
| DDX46_Q7L014_646_ASYPCMSLHGGIDQYDR (UniProt Q7L014) | -0.0173 | 0.231 |
| DNAJA3_Q96EY1_236_EFTVNIMDTCER (UniProt Q96EY1) | -0.1 | -0.195 |
| CRYZ_Q08257_45_VHACGVNPVETYIR (UniProt Q08257) | 0.0503 | -0.01 |
| COLGALT1_Q8NBJ5_369_ALQAQEIECR (UniProt Q8NBJ5) | 0.0256 | 0.125 |
| DDX17_Q92841_166+199_GGDVCPKPVFAFHHANFPQYVMDVLMDQHFTEPTPIQCQGFPLALSGR (UniProt Q92841) | -0.28 | -1.05 |
